From PubChem BioAssay
Only some compounds are listed: those with a hit (about 11% of all), similar ones and a draw of the others.
Pf growth 96h – Primary qHTS for delayed death inhibitors of the malarial parasite plastid, 96 hour incubation; Potency, µM (titrated, usually from 28.7 µM), for the others: at the highest dose activity change, negative = inhibition, most hits filed as inhibitors; P. falciparum luciferase reporter growth, 96 h; 6.9% of 320,000 active; further: on the % scale 0 is the no-effect control and ±100 the full control effect
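Infected RBCs, 2% Hct / 0.05% parasitemia final; luciferase-reporter P. falciparum; cpd 96 h, 37 C, 5% CO2; luciferase detection reagent; luminescence.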
NS1 function inh – qHTS Assay for Inhibitors of Influenza NS1 Protein Function | Potency, µM (series often up to 46.1 µM), without a hit: at the top dose activity, positive = more growth | 0.4% of 270,000 active; calls by dose curve; further: actives are rising curves; nearly all actives have a fitted effect of over 50% in size
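A cell-based growth assay was used: compounds that relieve NS1-induced slow growth of budding yeast raise OD600. Assay medium was yeast nitrogen base with ammonium sulphate and -URA supplement, pH 6.0, with 2% galactose.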
HCV inh – qHTS Assay for Inhibitors of Hepatitis C Virus (HCV). Huh7.5.1 HCVcc-Cre infection, luciferase reporter, 44 h. Potency, µM (doses to about 41.8 µM), for inactives: at the highest dose activity change, negative = inhibition, hits mostly inhibitors. 3.4% of 340,000 active; further: on the % scale 0 is the no-effect control and ±100 the full control effect
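HCVcc-Cre virus at an moi near 0.5 was added right after compound to cells cultured 4 h from seeding (1,000 cells/well). Luciferase activity was determined 44 h later, 15 min after substrate addition at RT.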
VACV mCherry inh – qHTS for Stage-Specific Inhibitors of Vaccinia Orthopoxvirus: mCherry Reporter Primary qHTS; Vaccinia virus mCherry reporter infection, fluorescence; Potency, µM (highest dose often 36.5 µM), inactives show at the top dose activity change, negative = inhibition, usual class: inhibitors; 0.63% of 310,000 active; AID 720579, 2013; calls by dose curve; tested in A549 cells; further: on the % scale 0 is the no-effect control and ±100 the full control effect; nearly all actives have a fitted effect of over 35% in size
Pf growth 48h – Primary qHTS for delayed death inhibitors of the malarial parasite plastid, 48 hour incubation; P. falciparum luciferase growth in erythrocytes, 48 h; Potency, µM (series often up to 28.7 µM), inactives show at the top dose activity change, negative = inhibition, actives largely listed as inhibitors; 5.9% of 310,000 active; further: on the % scale 0 is the no-effect control and ±100 the full control effect
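Luciferase-expressing parasites in RBCs, 2% Hct / 0.1% parasitemia final; RPMI 1640 + 0.5% Albumax; 37 C, 5% CO2, one generation; luminescence read-out, lower signal = inhibition.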
VACV Venus inh – qHTS for Stage-Specific Inhibitors of Vaccinia Orthopoxvirus: Venus Reporter Primary qHTS; AID 720580, 2013; Vaccinia virus Venus reporter expression, fluorescence; Potency, µM (titrated, usually from 36.5 µM), inactives show at the top dose activity change, negative = inhibition, actives largely listed as inhibitors; 0.46% of 330,000 active; calls by dose curve; tested in A549 cells; further: on the % scale 0 is the no-effect control and ±100 the full control effect; nearly all actives have a fitted effect of over 30% in size
* = called active by the depositor; i = inactive; ? = inconclusive; / = not tested or not shown; ! = a repeat was not active; [ ] = dose if it differs, or a comment. Unless noted, the call rests on the fitted dose curve; in most records, active means well fitted inhibition curve with a large enough effect; inconclusive means small, poorly fitted or top-dose-only effect, or another doubt; inactive means no such curve, though single readings can be large or run the other way. Potency means the concentration at half of the fitted maximal effect.

SMILES	Pf growth 96h	NS1 function inh	HCV inh	VACV mCherry inh	Pf growth 48h	VACV Venus inh
COc1cc2c3cc1Oc1cc(ccc1O)C[C@@H]1c4c(cc(OC)c(O)c4Oc4ccc(cc4)C[C@H]3N(C)CC2)CCN1C	1.7µM*	3%	7.9µM*!	i	2.1µM*	-17%
CC(=O)c1ccc(OCc2cc(C(=O)N(C)CCOc3ccc(C)cc3)no2)cc1	18%	-14%	13µM*	/	10%	/
Cc1ccc(S(=O)(=O)c2nc(S(C)(=O)=O)sc2N2CCC(C(N)=O)CC2)cc1	8.3µM*	2%	3%	-8%	?	-15%
Cc1ccccc1CNC(=O)C1CCCN(c2nnc(C)c3c(C)n(-c4ccccc4)nc23)C1 (stereo not given)	41%	10%	11%	/	?	/
CN1CCC(=O)N([C@H](CSc2ccc(Br)cc2)Cc2ccccc2)CC1	3.3µM*	-1%	?	i	9.3µM*	-15%
CC(=O)NC(CC(=O)OCC(=O)c1ccc(NC(=O)CC(C)C)cc1)c1ccccc1 (stereo not given)	-11%	/	-14%	-14%	?	-3%
Cc1ccc(-n2nc3cc(C)c(NC(=O)c4ccc(-c5ccccc5)o4)cc3n2)cc1	/	/	/	-5%	/	-4%
COc1cc(NC(=O)c2cccs2)ccc1NC(=O)Cc1ccccc1	?	4%	?	-18%	-7%	-19%
Cc1cc2oc(=O)cc(C)c2cc1NC(=O)CCl	4.7µM*	7%	?	?	?	?
COc1ccccc1NS(=O)(=O)c1cc(NC(=O)c2sccc2C)ccc1N1CCOCC1	12µM*	-17%	?	/	?	/
CCCCNc1c(-c2ccc(OC)c(SC3CCCCC3)c2)nc2ccc(Cl)cn12	/	/	7%	i	/	-17%
CCCCCCSc1cc(-c2nc3cc(C)ccn3c2NC2CCCCC2)ccc1OC	8.3µM*	/	-19%	-24%	7.4µM*	-29%
CCOc1cc(/C=N/NC(=O)COc2cccc(C)c2)ccc1OC(=O)c1cccs1	31%	27%	?	-13%	24%	-3%
COc1ccc(N/C(N)=N/c2nc(C)cc(C)n2)cc1	/	/	/	-3%	/	-27%
CS(=O)(=O)c1ccc([C@H](O)[C@H](CF)NC(=O)C(Cl)Cl)cc1	2µM*	/	/	/	?	/
O=C(Nc1cccc(NC(=O)c2ccc(-c3cccc(Br)c3)o2)c1)c1ccco1	210%	-49%	3.5µM*	-3%	?	-15%
CCOC(=O)N1CCc2c(sc(NC(=O)c3ccc(S(=O)(=O)N4CCCC4)cc3)c2C#N)C1	?	-21%	?	-29%	12µM*	?
COc1ccc(-c2csc3nc(-c4ccc(C)cc4)oc(=O)c23)cc1OC	12%	-2%	15%	-23%	13%	?
Cc1cc(C)c(S(=O)(=O)c2ccccc2)c(OC(=O)c2c(F)cccc2F)n1	16%	/	5%	-26%	i	-14%
COc1ccccc1CN(C)C(=O)C(NC(=O)Cc1cccc2ccccc12)C(C)C (stereo not given)	?	-9%	-20%	i	?	-7%
COc1cc(Nc2cc(C)nc3ncnn23)cc(OC)c1	10%	0%	5%	-23%	8.3µM*	-13%
CC(=O)n1c(=O)c2ccccc2c(=O)n1-c1ccccc1	-14%	11%	20%	-14%	-9%	-6%
O=C(Nc1ccccc1)c1cc2ccc3ccccc3c2s1	-8%	-10%	11µM*	-22%[7.34 µM]	-3%	-12%[7.34 µM]
C=CCSc1nnc(-c2cc(C(C)(C)C)nn2Cc2ccc(F)cc2)n1C	9.3µM*	2%	-12%	i	13µM*	-11%
CCN(CC)CCN(C(=O)c1c(F)cccc1F)c1nc2cc(C)cc(C)c2s1	?	/	10µM*	/	?	/
SMILES	Pf growth 96h	NS1 function inh	HCV inh	VACV mCherry inh	Pf growth 48h	VACV Venus inh
Cc1ccc(-n2ncc3c(=O)n(CC(=O)NC4CCCCC4)cnc32)cc1	4.7µM*	-2%	8%	-18%	2%	-13%
Cc1ccc(Oc2nc(CN3CCOCC3)nc3sc4c(c23)CCC(C)C4)cc1C (stereo not given)	?	-3%	-17%	-14%	12µM*	-14%
COc1ccccc1CNC(=O)c1cc(C)nn1-c1ccccc1	-2%	2%	7%	/	-1%	/
CS(=O)(=O)c1nc(S(=O)(=O)c2ccc(Cl)cc2)c(N2CCC(C(N)=O)CC2)s1	?	-4%	16%	/	?	/
CC(Sc1nc(-c2ccccc2)cc(C(F)(F)F)n1)C(=O)NCc1ccco1 (stereo not given)	/	5%	11µM*	-25%	?	-12%
CCOC(=O)C1CCN(C(c2cccnc2)c2c(NC(=O)c3ccco3)sc(C)c2C)CC1 (stereo not given)	-4%	-35%	6.3µM*	?	0.29µM*	?
OC(CNCC1CCCO1)Cn1c2ccccc2c2ccccc21 (stereo not given)	?	-7%	?	/	4.7µM*	-15%
CCCn1c(N)c(C(=O)CSc2nc3ncc(Cl)cc3[nH]2)c(=O)n(C)c1=O	?	/	-16%	/	?	/
CCCC(=O)NCCc1cc(OC)c(OC)cc1Br	8%	8%	-4%	-18%	5%	-8%
O=C(Cc1ccc(F)cc1)Nc1ccccc1N1CCCC1	-13%	-4%	-2%	/	-17%	/
FC(F)(F)c1cccc(NC(=S)NNC(=S)Nc2cccc(C(F)(F)F)c2)c1	?	-61%	/	/	?	/
NS(=O)(=O)c1ccc(CNC(=O)C2(c3ccc(Cl)cc3)CC2)cc1	31%	/	4%	-2%	22%	-8%
Cc1ccccc1NC(=O)COC(=O)c1ccc2c(c1)C(=O)N(CCCN1CCOCC1)C2=O	/	/	15%	/	/	/
CC1CCN(c2oc(-c3ccccc3Cl)nc2C#N)CC1	74%	-10%	?	/	75%	-18%
CC(=O)c1ccc(NC(=O)CCSCCC(=O)Nc2ccc(C(C)=O)cc2)cc1	-25%	-4%	10%	-7%	/	-5%
COc1ccc(C(=O)CC(=O)c2ccccc2)cc1	/	/	-10%	i	/	-3%
COC(=O)c1cc(NC(=O)c2cc(-c3ccc(Cl)cc3)oc2C(F)(F)F)ccc1N1CCOCC1	?	?	?	-21%	12µM*	-14%
CC(C)C[C@H]1CNC(=S)N1CC1CCCN1C[C@H](CC(C)C)N1C[C@H](Cc2ccc(O)cc2)N(CC2CCCCCC2)C1=S (stereo not given in full)	/	/	25%	?	/	28µM*
CCCCn1c(N)c(N(CC(C)C)C(=O)CN2C(=O)NC3(CC(C)CC(C)(C)C3)C2=O)c(=O)[nH]c1=O (stereo not given)	?	/	?	-2%	?	-13%
CCSc1nnc(NC(=O)C2(C)Cc3ccccc3C(=O)O2)s1 (stereo not given)	-4%	-31%	-7%	/	13µM*	/
Oc1ccc(C[C@H]2CNCCN2CCc2cccc3ccccc23)cc1	4.7µM*	/	?	?	5.2µM*	-26%
O=[N+]([O-])c1ccc(NC2CCCC2)cc1	15%	-19%	-9%	-1%	5%	-18%
